Assay outcomes from PubChem BioAssay.
NR5A2 inv ag: inverse agonists of human LRH-1 (NR5A2); O00482; HEK293T StAR-luciferase reporter, LRH-1 transfected, 24 h; inhibition, % at 3.6 µM; actives 0.13% (n = 360,000); AID 602396;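 active = inhibition above the mean inhibition of all tested compounds plus 3 SD, cut at about 73% in these data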;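 note: 0% = DMSO wells and 100% = reporter-only cells lacking LRH-1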
SRC1 inh: inhibitors of human steroid receptor coactivator 1 (SRC1); Q15788; HEK293 GAL4-SRC1 luciferase reporter, luminescence; inhibition, % at 3.6 µM; actives 0.12% (n = 360,000); AID 588354;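 active = inhibition above the campaign mean plus 3 SD, with each screening campaign given its own cutoff, cut at about 60% in these data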;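 note: 0% = DMSO treated cells and 100% = gossypol at 36 µM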
COUP-TFII inh: blocks human COUP-TFII nuclear receptor. P24468. HEK293T NGFI-A luciferase reporter, luminescence. inhibition, % at 8.6 µM. actives 0.7% (n = 370,000). AID 686940;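 active = inhibition above a per-plate cutoff, mean inhibition of test wells between control levels plus 3 SD, cut at about 38% in these data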;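 note: cells cotransfected with COUP-TFII expression vector driving the NGFI-A reporter; 0% = median of COUP-TF2 test wells and 100% = reporter-only cells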
NCOA3 inh: inhibits human SRC3 coactivator; inhibition, % at 3.6 µM; HEK293 GAL4-SRC3 luciferase reporter, luminescence; actives 0.17% (n = 360,000); Q9Y6Q9;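 active = inhibition above a per-campaign cutoff, the mean of all compounds plus 3 SD, cut at about 60% in these data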;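 note: 0% = DMSO-treated cells and 100% = gossypol-treated cells at 36 µM; higher means less SRC3-driven luciferase light from the GAL4 reporter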
Efflux pump mplx: blocks antifungal efflux pumps in multiplex yeast assay; actives 0.44% (n = 330,000); AID 485275; S. cerevisiae Candida pump triplex, Nile Red efflux; inhibition, % at 10 µM;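 active = plate passing quality check with inhibition over a set limit, or well fluorescence over plate mean plus 4 SD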;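 note: Nile Red retained in pooled yeast measured as flow cytometry median fluorescence; 0% = buffer negative control and 100% = Enniatin B positive control; higher means more Nile Red kept so more efflux inhibition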
NCOA2 inhibitor: inhibits human steroid receptor coactivator 2; Q15596; AID 651957; inhibition, % at 9 µM; HEK293 GAL4-SRC2 luciferase reporter, luminescence; actives 0.17% (n = 370,000);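 active = inhibition above the mean inhibition of all tested compounds plus 3 SD, set per campaign, cut at about 52% in these data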;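 note: 0% = DMSO treated cells and 100% = cells given Gossypol at 36 µM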
Cmpd fluor yeast: compound fluorescence in yeast efflux pump counter-screen; shares compounds with Efflux pump mplx; S. cerevisiae AD/pABC3, flow cytometry; fluorescence ratio to DMSO, % at 10 µM; actives 4% (n = 1,700);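 active = fluorescence ratio to DMSO above its plate's cutoff, the plate mean ratio plus 5 SD, cut at about 210% in these data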;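 note: unstained yeast with no Nile Red so the signal is compound autofluorescence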
CaMdr1 efflux inh: inhibitors of Candida albicans Mdr1 efflux pump | AID 588518 | actives 1% (n = 1,700) | shares compounds with Efflux pump mplx | inhibition, % at 10 µM | S. cerevisiae AD/CaMDR1, Nile Red efflux, flow cytometry; in the data active = inhibition above about 26%;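 note: 0% = DMSO vehicle and 100% = reference inhibitor; higher means more Nile Red retained so more efflux inhibition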
CaCdr2 efflux inh: Candida Cdr2 efflux pump inhibition. actives 4% (n = 1,700). S. cerevisiae AD/CaCDR2, Nile Red retention, flow cytometry. Nile Red retention ratio vs DMSO, % at 10 µM. shares compounds with Efflux pump mplx; in the data active = Nile Red retention ratio vs DMSO above about 190%;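 note: higher ratio means more blocking of Cdr2 efflux of the dye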
CaCdr1 efflux inh: blocks the Candida albicans Cdr1 efflux pump in yeast. S. cerevisiae AD/CaCDR1, Nile Red efflux, flow cytometry. actives 1% (n = 1,700). AID 588522. shares compounds with Efflux pump mplx. inhibition, % at 10 µM;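 active = inhibition above the screen-wide mean plus twice its standard deviation, cut at about 32% in these data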
Active calls of the source: *; nt = no result shown. Only some compounds are listed: those with a hit (about 1.2% of all), similar ones and a draw of the others.

SMILES	NR5A2 inv ag	SRC1 inh	COUP-TFII inh	NCOA3 inh	Efflux pump mplx	NCOA2 inhibitor	Cmpd fluor yeast	CaMdr1 efflux inh	CaCdr2 efflux inh	CaCdr1 efflux inh
CN(C)C(=O)c1ccc(NC(=O)c2cccc(S(=O)(=O)N3CCN(Cc4ccccc4)CC3)c2)cc1	2	-15	10	12	nt	5	nt	nt	nt	nt
COc1ccccc1NC(=O)c1ccccc1NC(=O)c1cc(Cl)ccc1NC(=O)c1ccco1	4	-10	-2	-7	0.5*	12	100	0	96	0
COc1ccc2[nH]c(=O)c(CN(CCN3CCCC3)C(=O)Nc3ccccc3Cl)cc2c1	8	45	9	47	0	26	nt	nt	nt	nt
Clc1ccc(Cn2nc(-c3ccccc3)nc2-c2ccccc2)cc1	-39	-38	-7	-24	20*	-28	102	0	110	0
CSc1ccccc1NC(=O)c1cc(-c2ccc3c(c2)OCO3)on1	-21	-25	5	-24	1.6*	-11	89	0	105	0
O=[N+]([O-])c1ccc(C[n+]2cccc3ccccc32)cc1	12	2	-5	4	0	-9	nt	nt	nt	nt
CCn1ncc(Br)c1C(=O)Nc1sc2c(c1C(N)=O)CCC2	9	9	-9	2	0	-30	94	0	100	0
Cc1nc(Nc2cccc(C(C)O)c2)c2nnn(Cc3ccccc3F)c2n1 (centres undefined)	11	9	8	5	0	-10	nt	nt	nt	nt
Cc1cccnc1CCNC(=O)c1ccc(OC2CCN(Cc3ccccn3)CC2)cc1	1	-4	19	15	0	32	nt	nt	nt	nt
CCC1=C(OC(=O)N(CC)CC)N2C(=O)OC(=NCCc3c[nH]c4ccccc34)[C@]2(Cc2ccccc2)[C@H]2C1=CC[C@H]1C(=O)N(CC(=O)OC)C(=O)[C@H]12	-4	4	-1	5	7.3*	-13	113	2	135	0
CC(C)(C)NC(=O)C(=O)NNC(=O)COc1ccccc1	3	-2	-9	5	28*	4	100	0	106	0
CCN(CC)c1ccc2cc(-c3nc4ccccc4[nH]3)c(=O)oc2c1	-42	-35	nt	-31	0	nt	nt	nt	nt	nt
O=C(Nc1nccs1)C1CCCN(S(=O)(=O)c2cccc3cccnc23)C1 (centres undefined)	-7	-18	8	-3	0	8	nt	nt	nt	nt
COc1cc(/C=N\NC(=O)c2ccc(-c3ccccc3)cc2)cc(OC)c1O	6	-12	-8	-11	0	-33	nt	nt	nt	nt
Cc1ccc(C)c(S(=O)(=O)NCc2cccnc2)c1	4	12	5	7	1	1	nt	nt	nt	nt
CS(=O)(=O)Nc1ccc(C(=O)Nc2ccc3c(c2)OCCO3)cc1	nt	nt	nt	nt	9.0*	nt	106	0	110	5
Cc1[nH]c2ccccc2c1C(=O)C(=O)N(C)C1CCCCC1	11	4	7	-20	0	7	nt	nt	nt	nt
O=C(Nc1ccc(N2CCN(C(=O)c3ccccc3)CC2)cc1)c1ccc(Br)o1	-13	-17	0	11	0	18	nt	nt	nt	nt
O=C(COc1ccc(Cl)cc1Cl)NN1C(=O)/C(=C\c2ccc(Cl)cc2)SC1=S	-10	-10	-1	-12	0	-13	99	0	107	0
Cc1onc(-c2c(F)cccc2Cl)c1C(=O)OCC(=O)NC(=O)NCC(C)C	22	-7	-2	22	0	8	nt	nt	nt	nt
Cc1ccc(S(=O)(=O)Nc2cc(C)c(O)c(Sc3n[nH]c(C)n3)c2)cc1	1	-6	13	-6	0	7	99	-1	109	0
CN(CC(=O)Nc1ccc(F)cc1)C(=O)c1cccc(S(=O)(=O)N2CCN(c3ccccc3)CC2)c1	28	-1	16	8	0	12	nt	nt	nt	nt
COC(=O)C1=C(C)NC(C)=C(C(=O)OC)C1c1ccc(OC(=O)c2ccco2)cc1	2	3	-22	8	0	-23	nt	nt	nt	nt
O=c1oc(-c2ccccc2)cc2ccccc12	-106	-57	-47	-52	nt	-50	nt	nt	nt	nt
CCCCN1C(=O)C(=O)N(c2ccccc2)C1=S	-180	-148	-35	-59	6.5*	-39	107	0	92	0
SMILES	NR5A2 inv ag	SRC1 inh	COUP-TFII inh	NCOA3 inh	Efflux pump mplx	NCOA2 inhibitor	Cmpd fluor yeast	CaMdr1 efflux inh	CaCdr2 efflux inh	CaCdr1 efflux inh
O=C(Nc1c2c(nn1-c1cccc(Cl)c1)CS(=O)C2)c1ccc2c(c1)OCO2 (centres undefined)	-4	-23	-2	-3	0	-3	nt	nt	nt	nt
Cc1cccc(N2CCN(S(=O)(=O)c3cccc4nonc34)CC2)c1C	3	7	-13	16	0	-3	nt	nt	nt	nt
CC1=C(C)C(c2ccccc2)NC(=S)N1 (centres undefined)	-23	1	7	-12	5.5*	-11	103	0	104	0
O=C(CCSc1ccccc1)Nc1ccccc1C(=O)N1CCCC1	8	-7	12	15	9.6*	13	100	0	102	0
Fc1ccc(Nc2ncnc3sccc23)cc1	-15	-3	7	-8	0	-16	nt	nt	nt	nt
Cn1cc(/C=C/c2cc[n+](C)cc2)c2cc(F)ccc21	6	5	nt	20	9.5*	nt	743*	3	93	4
O=C(Cn1cnc2scc(-c3ccc(Cl)cc3)c2c1=O)N1CCOCC1	-5	0	-20	-6	0	10	nt	nt	nt	nt
O=C(O)C1C2CC3C(OC(=O)C31)C2Cl (centres undefined)	7	-4	21	3	6.5*	-46	108	0	106	0
O=C(COC(=O)c1cc(S(=O)(=O)N2CCCC2)ccc1O)NCc1ccccc1	4	-16	-12	5	nt	-13	nt	nt	nt	nt
Cc1cc2ccccc2n2c(SCC(=O)Nc3ccc(S(=O)(=O)N4CCC(C)CC4)cc3)nnc12	-2	-7	-9	19	6.8*	9	96	0	114	0
CC(=O)Nc1ccccc1OCC(=O)NCC(F)(F)F	-7	0	-15	4	0.6*	-9	108	0	108	0
c1cc2c(cc1C1CCCCC1)c1c3n2CCCNC3CCC1 (centres undefined)	2	-8	-13	-11	95*	1	100	0	99	0
